Of roughly 7,900 targets only a part is listed; those with a hit were picked by preference. About 0.6% of all pairs of compound and target were hits.
What follows are targets tested with c1cn2cc(-c3ccc4cn[nH]c4c3)nc(Nc3ccc(N4CCOCC4)cc3)c2n1 [entospletinib] (assay: log2 fold change, soluble protein after heating vs DMSO (PISA); higher = thermal stabilisation; K562 cells, 10 uM, 30 min; active = over 0.2 and 3.5 SD of the protein, either way, in both replicates (recomputed)).
In short: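 Aliquots of K562 cells (2×10^6 cells/mL) treated with 10 μM compound for 30 min were heated for 3 min over 48°C-58°C. After pooling and extraction in PBS with 0.5% NP-40 at 4°C, soluble protein from a 21,000xg, 90 min spin was quantified by TMTpro 16plex LC-MS/MS with channel sums equalised. Thermal stability is expressed against control samples, from duplicates, as a log2 fold change.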

UniProt O95628, sequence (O95628 whole entry, looked up): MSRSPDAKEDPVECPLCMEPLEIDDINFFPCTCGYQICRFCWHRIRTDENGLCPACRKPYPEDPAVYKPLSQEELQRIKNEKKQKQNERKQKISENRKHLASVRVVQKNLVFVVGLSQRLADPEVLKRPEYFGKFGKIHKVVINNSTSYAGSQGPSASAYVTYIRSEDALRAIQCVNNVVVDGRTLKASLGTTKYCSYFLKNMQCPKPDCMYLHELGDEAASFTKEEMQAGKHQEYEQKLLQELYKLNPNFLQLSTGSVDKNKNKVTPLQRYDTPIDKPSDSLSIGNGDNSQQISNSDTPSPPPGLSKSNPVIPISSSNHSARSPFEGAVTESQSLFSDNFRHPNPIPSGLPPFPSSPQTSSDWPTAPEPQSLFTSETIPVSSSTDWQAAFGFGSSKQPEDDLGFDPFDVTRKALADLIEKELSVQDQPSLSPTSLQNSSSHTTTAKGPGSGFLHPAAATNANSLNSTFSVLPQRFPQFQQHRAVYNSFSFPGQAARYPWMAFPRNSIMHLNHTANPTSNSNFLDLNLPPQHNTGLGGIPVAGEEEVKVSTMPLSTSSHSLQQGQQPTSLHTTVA
UniProt Q5JTJ3, sequence (Q5JTJ3 whole entry, looked up): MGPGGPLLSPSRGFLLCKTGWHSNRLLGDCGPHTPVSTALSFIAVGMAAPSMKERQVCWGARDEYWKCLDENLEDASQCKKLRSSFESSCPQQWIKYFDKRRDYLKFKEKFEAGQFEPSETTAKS
UniProt A5YKK6, sequence (A5YKK6 whole entry, looked up): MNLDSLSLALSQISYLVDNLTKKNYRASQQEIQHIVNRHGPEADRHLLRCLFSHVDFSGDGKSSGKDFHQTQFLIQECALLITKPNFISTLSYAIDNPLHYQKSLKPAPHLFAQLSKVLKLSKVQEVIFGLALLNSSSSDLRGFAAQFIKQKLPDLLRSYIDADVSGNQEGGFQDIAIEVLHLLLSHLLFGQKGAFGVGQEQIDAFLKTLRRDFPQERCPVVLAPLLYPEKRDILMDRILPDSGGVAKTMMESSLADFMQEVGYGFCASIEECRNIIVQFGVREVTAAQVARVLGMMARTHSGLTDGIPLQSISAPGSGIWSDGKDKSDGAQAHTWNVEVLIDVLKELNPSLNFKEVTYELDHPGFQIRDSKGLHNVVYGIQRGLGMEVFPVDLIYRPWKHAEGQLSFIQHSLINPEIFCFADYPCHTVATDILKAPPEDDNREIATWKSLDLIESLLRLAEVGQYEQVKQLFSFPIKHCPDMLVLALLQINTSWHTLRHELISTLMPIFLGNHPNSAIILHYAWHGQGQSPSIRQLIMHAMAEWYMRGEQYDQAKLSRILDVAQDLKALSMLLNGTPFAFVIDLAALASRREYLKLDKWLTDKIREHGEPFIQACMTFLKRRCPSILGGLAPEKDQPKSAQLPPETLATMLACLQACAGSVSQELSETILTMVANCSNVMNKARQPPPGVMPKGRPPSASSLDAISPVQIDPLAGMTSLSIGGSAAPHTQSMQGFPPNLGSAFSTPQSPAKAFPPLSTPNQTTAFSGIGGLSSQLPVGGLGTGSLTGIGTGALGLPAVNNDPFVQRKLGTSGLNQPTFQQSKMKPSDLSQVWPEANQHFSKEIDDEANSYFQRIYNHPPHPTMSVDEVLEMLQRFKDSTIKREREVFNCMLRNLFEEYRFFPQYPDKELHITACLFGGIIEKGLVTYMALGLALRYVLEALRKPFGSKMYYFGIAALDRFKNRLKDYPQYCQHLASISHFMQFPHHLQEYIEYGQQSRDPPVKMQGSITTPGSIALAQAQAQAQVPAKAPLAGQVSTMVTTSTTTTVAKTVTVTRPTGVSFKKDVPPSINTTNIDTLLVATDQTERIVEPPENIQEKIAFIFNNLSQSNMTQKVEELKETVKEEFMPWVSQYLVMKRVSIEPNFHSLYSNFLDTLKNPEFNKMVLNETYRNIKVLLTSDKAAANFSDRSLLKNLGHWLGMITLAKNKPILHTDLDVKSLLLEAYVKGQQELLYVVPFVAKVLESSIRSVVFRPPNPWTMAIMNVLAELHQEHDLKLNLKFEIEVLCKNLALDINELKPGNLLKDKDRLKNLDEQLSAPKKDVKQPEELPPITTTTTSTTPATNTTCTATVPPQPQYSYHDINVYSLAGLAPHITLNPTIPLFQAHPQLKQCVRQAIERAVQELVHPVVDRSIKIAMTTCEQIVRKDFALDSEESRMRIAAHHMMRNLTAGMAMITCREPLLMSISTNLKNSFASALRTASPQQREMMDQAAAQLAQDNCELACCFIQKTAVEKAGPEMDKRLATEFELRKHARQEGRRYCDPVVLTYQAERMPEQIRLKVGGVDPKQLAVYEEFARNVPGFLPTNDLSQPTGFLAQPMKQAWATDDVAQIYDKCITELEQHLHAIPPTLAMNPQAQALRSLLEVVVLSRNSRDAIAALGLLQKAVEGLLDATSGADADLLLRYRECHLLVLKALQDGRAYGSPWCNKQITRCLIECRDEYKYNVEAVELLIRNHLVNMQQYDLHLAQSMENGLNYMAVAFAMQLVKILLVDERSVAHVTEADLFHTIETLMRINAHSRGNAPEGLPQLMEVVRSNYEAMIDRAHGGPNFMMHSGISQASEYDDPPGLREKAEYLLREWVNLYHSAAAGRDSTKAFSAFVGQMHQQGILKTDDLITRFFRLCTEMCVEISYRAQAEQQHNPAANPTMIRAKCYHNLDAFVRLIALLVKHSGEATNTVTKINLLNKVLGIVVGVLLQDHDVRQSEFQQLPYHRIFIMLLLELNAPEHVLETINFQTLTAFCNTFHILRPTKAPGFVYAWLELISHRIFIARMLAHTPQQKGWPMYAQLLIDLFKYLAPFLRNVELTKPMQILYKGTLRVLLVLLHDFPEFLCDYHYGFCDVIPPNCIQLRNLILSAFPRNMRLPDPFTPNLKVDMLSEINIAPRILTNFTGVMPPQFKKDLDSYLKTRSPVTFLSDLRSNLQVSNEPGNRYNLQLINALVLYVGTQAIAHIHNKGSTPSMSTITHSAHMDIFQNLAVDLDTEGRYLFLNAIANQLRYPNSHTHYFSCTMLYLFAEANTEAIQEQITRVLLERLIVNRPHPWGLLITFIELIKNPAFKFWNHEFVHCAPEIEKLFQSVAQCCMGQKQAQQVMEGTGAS
UniProt P55211, sequence (P55211 whole entry, looked up): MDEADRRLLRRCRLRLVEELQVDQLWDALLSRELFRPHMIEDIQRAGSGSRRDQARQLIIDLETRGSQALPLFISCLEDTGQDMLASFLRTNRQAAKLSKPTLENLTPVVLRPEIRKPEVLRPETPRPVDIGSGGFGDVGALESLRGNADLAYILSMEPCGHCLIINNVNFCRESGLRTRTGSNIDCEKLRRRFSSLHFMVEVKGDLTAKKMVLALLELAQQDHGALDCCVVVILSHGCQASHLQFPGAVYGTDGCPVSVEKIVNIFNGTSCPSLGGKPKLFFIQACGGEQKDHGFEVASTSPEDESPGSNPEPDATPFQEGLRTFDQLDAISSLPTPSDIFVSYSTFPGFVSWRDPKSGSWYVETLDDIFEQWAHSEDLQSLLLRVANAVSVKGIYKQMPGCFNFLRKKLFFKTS
UniProt P42574, sequence (P42574 whole entry, looked up): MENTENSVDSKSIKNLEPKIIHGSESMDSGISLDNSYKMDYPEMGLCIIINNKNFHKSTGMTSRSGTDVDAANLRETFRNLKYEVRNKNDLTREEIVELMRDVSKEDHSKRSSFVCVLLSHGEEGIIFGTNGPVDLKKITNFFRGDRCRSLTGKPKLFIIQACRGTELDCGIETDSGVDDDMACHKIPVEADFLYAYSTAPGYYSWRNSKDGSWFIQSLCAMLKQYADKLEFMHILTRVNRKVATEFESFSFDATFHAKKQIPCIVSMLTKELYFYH
UniProt Q99627, sequence (Q99627 whole entry, looked up): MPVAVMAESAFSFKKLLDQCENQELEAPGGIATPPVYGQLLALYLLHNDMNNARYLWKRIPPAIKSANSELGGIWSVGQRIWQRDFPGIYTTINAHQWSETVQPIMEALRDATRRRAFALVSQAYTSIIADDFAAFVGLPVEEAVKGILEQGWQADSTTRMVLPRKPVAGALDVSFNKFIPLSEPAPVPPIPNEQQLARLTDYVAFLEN
UniProt Q9Y5P4, sequence (Q9Y5P4 whole entry, looked up): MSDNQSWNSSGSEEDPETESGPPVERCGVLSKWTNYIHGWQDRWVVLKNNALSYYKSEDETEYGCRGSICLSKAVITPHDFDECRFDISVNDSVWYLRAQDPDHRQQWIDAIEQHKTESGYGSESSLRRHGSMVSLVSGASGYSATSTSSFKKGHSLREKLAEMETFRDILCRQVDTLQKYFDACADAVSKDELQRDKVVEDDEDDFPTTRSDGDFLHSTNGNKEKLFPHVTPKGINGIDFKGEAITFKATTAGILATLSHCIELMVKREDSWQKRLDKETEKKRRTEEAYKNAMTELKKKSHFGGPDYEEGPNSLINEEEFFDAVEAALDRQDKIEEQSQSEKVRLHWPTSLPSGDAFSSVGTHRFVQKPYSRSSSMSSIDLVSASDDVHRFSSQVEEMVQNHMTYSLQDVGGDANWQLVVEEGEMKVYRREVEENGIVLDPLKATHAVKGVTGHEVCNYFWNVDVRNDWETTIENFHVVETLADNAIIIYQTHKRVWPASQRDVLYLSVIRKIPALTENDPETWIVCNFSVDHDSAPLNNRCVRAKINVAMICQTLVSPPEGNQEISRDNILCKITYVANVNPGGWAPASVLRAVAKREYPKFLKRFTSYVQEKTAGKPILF
UniProt P51946, sequence (P51946 whole entry, looked up): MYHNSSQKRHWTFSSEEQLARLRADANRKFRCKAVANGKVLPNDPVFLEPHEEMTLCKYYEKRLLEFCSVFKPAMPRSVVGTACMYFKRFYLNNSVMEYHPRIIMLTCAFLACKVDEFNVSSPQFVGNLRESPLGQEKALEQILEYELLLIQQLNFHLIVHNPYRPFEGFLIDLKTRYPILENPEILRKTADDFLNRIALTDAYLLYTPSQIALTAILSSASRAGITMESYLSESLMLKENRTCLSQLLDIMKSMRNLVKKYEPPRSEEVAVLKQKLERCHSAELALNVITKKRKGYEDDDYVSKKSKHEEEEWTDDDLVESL
UniProt P24311, sequence (P24311 whole entry, looked up): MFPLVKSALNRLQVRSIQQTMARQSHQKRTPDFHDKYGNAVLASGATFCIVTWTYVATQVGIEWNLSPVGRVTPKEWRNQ

log2 fold change, inactive:
CALB1 (UniProt P05937) -0.016, CS (UniProt O75390) 0.005, CNOT4 isoform 9 (UniProt O95628) 0.02, CPSF1 (UniProt Q10570) 0.037, CBR1 (UniProt P16152) -0.019, CNOT1 (UniProt A5YKK6) 0.014, COA6 isoform 2 (UniProt Q5JTJ3) 0.004, COX7B (UniProt P24311) 0.005, CNN2 (UniProt Q99439) -0.011, CRTC2 (UniProt Q53ET0) -0.038, COPS8 (UniProt Q99627) 0, CCNH (UniProt P51946) -0.019, CASP3 (UniProt P42574) 0.044, CASP9 (UniProt P55211) -0.211, CDK8 (UniProt P49336) -0.037, CERT isoform 3 (UniProt Q9Y5P4) 0.019

From the supplement of paper PMC10849652
